biological target: LIG4; assay: pooled miR-30 sensor sort-seq; sequence = guide strand; conditions: shRNA
Further: reference of the scale not given here.

Sequence	sensor-assay potency score (higher = more potent)
TAACACAAAACTCTACATCTTC	0.104
TTGCTGACTAACACCAAGCTTT	-0.307
TAGCTTTTTATTATTAACCATC	-1.43
TTTTAGATCATTAAGTCTCATA	-0.76
TTTATTGTTACATTTGGCCTTA	0.231
TAGTTTGCTGACTAACACCAAG	-1.17
TTTCTGTAAACATCTTGGCTTC	-0.577
TTTATATACATCTCCATCTTTG	-1.01
TTCCTTTCTGTAAACATCTTGG	-0.486
TTCTTCAGGAGTCTGCTCGTTA	0.109
TAGTCCACTGACATACTCTGGT	0.198
TAAAAGGTCGTTTACTTGCTGT	-0.0412

biological target: LILRA4; assay: as above; conditions: shRNA

Sequence	sensor-assay potency score (higher = more potent)
TAGGTTTTCTGCCTGCACCCGG	-0.532
TTGTGTGCGCCGTAGCATCTGT	-0.739
TTTGGGTAGGTTTTCTGCCTGC	-0.143
AATCTGACTTCTTTTGTGCTGG	0.00913
TCCTTGTACAGAGTGTATCTGA	-0.799
TTGATCTCAGACGCAACGGGGG	-1.08
TAGCATCTGAATGTACCCCTGT	0.139
TAGCCGTAGCATCTGAATGTAC	-0.777
TAATGGAGGAAGCATCTTCTAC	-1.03
TTCTCTCCTGAGGTCACCGTGG	-1.07
TCCTCAATCAGAGTGAACCTGC	-0.933
TTTTCATAGCCGTAGCATCTGA	-1.2

biological target: LILRB3; assay: as above; conditions: shRNA

Sequence	sensor-assay potency score (higher = more potent)
TATGCAGTCGGTACTCCTGGGC	-0.223
TTGATTGTTGAGAAGTCTGTTG	-0.405
TTGTGTGCACCGTAGCACCTGT	-0.532
TGCTGTGACGCTGACGTCGGAG	-0.552
TATTAGTCATCTTTGAGTCAGG	-0.452
TTAGTCATCTTTGAGTCAGGTG	-0.0536
TTCCGTCTAAGGGTCAAGCTGT	-0.222
TGACTGTCCAGCTCCACCCTGT	-0.563
TTATGCAGTCGGTACTCCTGGG	-0.343
TTGTTGAGAAGTCTGTTGCTTT	-0.0209
TTTCTCTGGTCAGATGTCCTGT	-0.223
TTTATGCAGTCGGTACTCCTGG	-0.617

biological target: LIMK2; assay: as above; conditions: shRNA

Sequence	sensor-assay potency score (higher = more potent)
TACTTGATGGTGACCTTCCCTT	-0.173
TCGAGTAACAGATTCCTCCTGG	1.05
TTCACTTGCACAGTGGTGGCGT	0.835
TACAGCACACCAATGAACTTGA	-0.145

— the OligoGym collection
